In PubChem BioAssay (NCI) one finds growth inhibition data, which are given here for 19 molecules.

Values joined by “and” are separate entries in the source; they are usually repeats but may differ in a detail not shown here. Identical values can stand only once. Compounds without any hit were thinned out: in the full panel of roughly 79,000, 15% have a hit. Unmarked numbers belong to inactive results. Active and inactive are the calls of the source. Cut-off read from the data, not from the text of the source: active = growth inhibition above about 70%; inactive = the rest.

The nature of assay [1]: NCI Yeast Anticancer Drug Screen. Data for the rad50 strain (AID 155).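 Note: 0% = growth of vehicle-only cultures of the same strain.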 The note with it: S. cerevisiae rad50 strain growth inhibition, stronger effect = higher value; at 50.0 µM unless noted. The procedure, abridged: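 Genetically altered yeast (DNA repair pathway); compound treatment; growth inhibition vs vehicle ctrl.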
Assay [2] can be described thus: NCI Yeast Anticancer Drug Screen. Data for the mec2-1 strain (AID 157). As to conditions: S. cerevisiae mec2-1 strain, stronger effect = higher value; at 50.0 µM unless noted. The procedure, abridged:
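Compounds were applied to mec2-1 yeast cells. Their growth was then compared with that of vehicle-treated cultures to give growth inhibition.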

Assay [3] in a line: NCI Yeast Anticancer Drug Screen. Data for the sgs1 mgt1 strain (AID 161).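 Note: 0% = growth of cultures given vehicle only.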 The note with it: S. cerevisiae sgs1 mgt1 strain, stronger effect = higher value; at 50.0 µM unless noted. The procedure, abridged:
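Yeast cells carrying a defined DNA-repair defect were exposed to test compounds. Growth inhibition was measured relative to vehicle-treated controls.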

Assay [4] in a line: NCI Yeast Anticancer Drug Screen. Data for the cln2 rad14 strain (AID 165).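 Note: 0% = growth equal to vehicle treated cultures.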 The note with it: S. cerevisiae cln2 rad14 strain, stronger effect = higher value; at 50.0 µM unless noted. The procedure, abridged:
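Strain: cln2 rad14 yeast, altered in cell cycle control and DNA damage repair. Read-out: growth inhibition vs vehicle.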

The nature of assay [5]: NCI Yeast Anticancer Drug Screen. Data for the bub3 strain (AID 167). The note with it: S. cerevisiae bub3 mutant strain, stronger effect = higher value; at 50.0 µM unless noted. The procedure, abridged:
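Yeast carrying a defined mutation is treated with each compound, and growth is compared with that of vehicle-exposed cells to give inhibition.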

A short description of assay [6]: NCI Yeast Anticancer Drug Screen. Data for the mlh1 rad18 strain (AID 175). The note with it: S. cerevisiae mlh1 rad18 strain growth inhibition, stronger effect = higher value; at 50.0 µM unless noted. The procedure, abridged:
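A repair-deficient yeast strain is exposed to test compound, and growth is scored relative to vehicle-treated controls.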

As to `COC(=O)/C([O-])=C(\C(=O)OC)[n+]1cc(Br)cc2ccccc21`, the growth inhibition in assay [1] is 4.15%; in assay [2], 1.85%; in assay [3], 31.6%; in assay [4], -9.5%; in assay [5] it was 56.8%; in assay [6], -7.4%.

Turning to `CCCCCCCCCCCCC(=O)N1CCOCC1`, the growth inhibition is 99.5% (active) in assay [1]; 99.7% (active) in assay [2]; 99.8% (active) in assay [3]; 99.5% (active) in assay [4]; 99.6% (active) in assay [5]; 99.5% (active) in assay [6].

Regarding `O=C1CN2CCC1C/C2=C\c1ccnc2c(Cl)cc(Cl)cc12` (centres undefined), the growth inhibition was 7.75% in assay [1]; -7.55% in assay [2]; -0.9% in assay [3]; -3.4% in assay [4]; -12% in assay [5]; 19.2% in assay [6].

For `O=C(Nc1ccc(Cl)cc1)NC1OC(=O)C(Cl)=C1Cl` (centres undefined), the growth inhibition in assay [1] is 23.4%; in assay [2], 9.3%; in assay [3] it was 8.55%; in assay [4], -17.9%; in assay [5] it was 3.5%; in assay [6] it was 23.1%.

For the molecule `O=C(Nc1ccccc1Cl)c1cc2cc(N=Nc3ccc(Br)cc3)ccc2oc1=O`, the growth inhibition in assay [1] was 0.55%; in assay [2], 9.75%; in assay [3], -3.8%; in assay [4] it was 9.6%; in assay [5] it was -7.05%; in assay [6], -3.5%.

As to `Nc1cccc(OCCCCCOc2cccc(N)c2)c1`, the growth inhibition in assay [1] was -35.1%; in assay [2] it was -40.3%; in assay [3], -5.75%; in assay [4], 6.6%; in assay [5] it was -34.5%; in assay [6], -20.4%.

`CCCCCCCCCCCC(=O)NCc1ccc(OC(=O)CCCCCCCCCCC)c(OC)c1`: the growth inhibition is -7.55% in assay [1]; -9.8% in assay [2]; -6.3% in assay [3]; -34.1% in assay [4]; 4.1% in assay [5]; -8.85% in assay [6].

Regarding `NCc1ccc(F)cc1`, the growth inhibition in assay [1] is 24.9%; in assay [2], -10.7%; in assay [3], 32%; in assay [4], 12.7%; in assay [5], 2.4%; in assay [6], 26.5%.

As to `CC(O)C1(O)CCCCC1` (centres undefined), the growth inhibition in assay [1] was -11.8%; in assay [2], -1.95%; in assay [3], -2.05%; in assay [4], -29.6%; in assay [5], -13.2%; in assay [6] it was -14.8%.

For `Cc1c(NC(=O)CSC(=S)N(C)C)c(=O)n(-c2ccccc2)n1C`, the growth inhibition in assay [1] was -1.1%; in assay [2] it was -2.45%; in assay [3] it was -18.4%; in assay [4], 6.75%; in assay [5], -35.8%; in assay [6] it was -53.4%.

Turning to `O=C1C=C(c2ccccc2)C(c2ccccc2)C(c2ccccc2)C1` (centres undefined), the growth inhibition in assay [1] is 1.4%; in assay [2], 21%; in assay [3] it was 16.4%; in assay [4], -5.35%; in assay [5], 3.85%; in assay [6] it was -3.1%.

For `O=C(O)c1nc2ccccc2nc1C(=O)O`, the growth inhibition in assay [1] was -27.9%; in assay [2] it was -7.65%; in assay [3], -13.4%; in assay [4] it was -17.6%; in assay [5], -7.95%; in assay [6], -3.85%.

For the molecule `O=C1CCc2nc(-c3ccccc3)ncc21`, the growth inhibition in assay [1] is 9.25%; in assay [2] it was 0%; in assay [3], 1.95%; in assay [4] it was -5.55%; in assay [5], -2.2%; in assay [6] it was -0.8%.

`O=C(O)c1cccnc1C(=O)O`: the growth inhibition was -23.8% and 10.8% in assay [1]; -8.85% and -5.35% in assay [2]; 2.65% and -2.2% in assay [3]; -30.2% and 10.3% in assay [4]; -12% and -28.2% in assay [5]; 3.9% and 8.65% in assay [6].

Consider `O=C(Nc1cc(Cl)c(Cl)cc1Cl)C(=O)C(C(=O)c1ccc(Cl)c(Cl)c1)C1OC(=O)c2ccccc21` (centres undefined), for which the growth inhibition in assay [1] was 19.4%; in assay [2] it was 8.55%; in assay [3], 0.55%; in assay [4], 27%; in assay [5] it was 4.05%; in assay [6] it was 22.6%.

As to `CCN(CC)C(=O)C1CCN(CCOc2ccccc2)CC1`, the growth inhibition in assay [1] was -14.2%; in assay [2] it was 13.2%; in assay [3], 1.55%; in assay [4], -10%; in assay [5] it was -0.25%; in assay [6], -26%.

With `O=C(NC1CCCCC1)/C(=C\c1ccccc1)NC(=O)c1ccccc1`, the growth inhibition in assay [1] is -26.8%; in assay [2] it was -48.4%; in assay [3], -28.6%; in assay [4] it was 0.05%; in assay [5], -6.8%; in assay [6], -27.4%.

For `CCCCCCCCCCCCSC(=S)c1c(C)[nH]n(CCCCCCCCCCCC)c1=O`, the growth inhibition in assay [1] is 39.9%; in assay [2] it was 25.9%; in assay [3] it was 42.3%; in assay [4] it was 26.2%; in assay [5], 21.9%; in assay [6], 12.8%.

On to `CCN(CC)CCOC(=O)Cc1cccc2c(=O)cc(-c3ccccc3)oc12`, for which the growth inhibition in assay [1] is -1.65%; in assay [2] it was -11.7%; in assay [3], -3.65%; in assay [4] it was -3.9%; in assay [5], 14.8%; in assay [6] it was -53%.
